The list is not random: actives were taken first. Their share in the collection is about 19%.
IL-1B inflam inh = qHTS for Inhibitors of Inflammasome Signaling: IL-1-beta AlphaLISA Primary Screen. activity change, % at 57.5 µM. THP-1 LPS/ATP IL-1B secretion, AlphaLISA, 16 h; hits give low values. 4.7% of 360,000 active; in the data active = activity change below about -50%; inconclusive = mostly about -30% to -49%
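THP-1 cells pretreated 1 hr with compounds (up to 57.5 uM final), then stimulated with LPS (250 ng/mL final) plus ATP (1.25 mM final); secreted IL-1B measured by AlphaLISA after 16 hr, decreased signal indicating inhibition.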
HT1080-NT tox = qHTS for induction of synthetic lethality in tumor cells producing 2HG: qHTS for the HT-1080-NT fibrosarcoma cell line | HT-1080-NT fibrosarcoma viability, CellTiter-Glo ATP luminescence, 48 h | 1.6% of 360,000 active | Potency, µM (doses to about 46.1 µM), for inactives: at the highest dose activity, negative = less viability, usual class: cytotoxic | AID 686970, 2013;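 also: NT is the 2HG producing partner of a matched IDH1 knockdown line; potency is read from the fitted curve at half-maximal effect; 0% = DMSO-treated cells and -100% = media-only wells without cells; nearly all actives have a fitted effect of over 55% in size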
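Toxicity toward the 2HG-producing NT line was scored as %Activity, normalised to DMSO and no-cell wells, from CellTiter-Glo luminescence after 48 hours' treatment.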
TDP1 cell CPT = qHTS for Inhibitors of human tyrosyl-DNA phosphodiesterase 1 (TDP1): qHTS in cells in presence of CPT | chicken DT40 Tdp1-/-;hTDP1 cells + 20 nM CPT, ATP luminescence, 48 h | Potency, µM (doses to about 46.2 µM), for the others: at the top dose activity change, negative = growth inhibition, usual class: inhibitors | 12% of 420,000 active; also: potency is read from the fitted curve at half-maximal effect; nearly all actives have a fitted effect of over 55% in size
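Cell growth measured by CellTiter-Glo luminescence after a minimum 48 h, 37 C compound exposure with 20 nM CPT in Tdp1-knockout DT40 cells stably expressing hTDP1, seeded 400/well; qHTS titration format.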
TDP1 cell noCPT = qHTS for Inhibitors of human tyrosyl-DNA phosphodiesterase 1 (TDP1): qHTS in cells in absence of CPT. DT40 Tdp1-/- hTDP1 cells, no CPT, ATP luminescence, 48 h. AID 686978, 2013. 15% of 420,000 active. Potency, µM (series often up to 46.2 µM), inactives show at the top dose activity change, negative = growth inhibition, hits mostly inhibitors; also: potency is read from the fitted curve at half-maximal effect; nearly all actives have a fitted effect of over 55% in size
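Luminescent ATP content (CellTiter-Glo) served as the growth readout. Knockout chicken DT40 cells expressing human TDP1 were exposed to compounds without camptothecin for a minimum 48 hr at 37 °C.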
uPA surface inh = qHTS for Inhibitors of Cell Surface uPA Generation. cell surface uPA generation assay, qHTS. Potency, µM (doses to about 38.3 µM), for the others: at the top dose activity change, negative = inhibition, most hits filed as inhibitors. 0.31% of 330,000 active. AID 540303, 2011; active = well fitted inhibition curve with a large enough effect; inconclusive = small, poorly fitted or top-dose-only effect; inactive = no such curve, though single readings can be large or run the other way; tested in mouse RAW 264.7 cells; also: potency is read from the fitted curve at half-maximal effect; nearly all actives have a fitted effect of over 55% in size
HT1080 IDH1KD tx = qHTS for induction of synthetic lethality in tumor cells producing 2HG: qHTS for the HT-1080-IDH1KD cell line. HT-1080 IDH1 knockdown viability, ATP luminescence, 48 h. Potency, µM (top dose mostly 46.1 µM), without a hit: top-dose activity, negative = toxicity, hits mostly cytotoxic. 2% of 360,000 active;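 also: potency is read from the fitted curve at half-maximal effect; 0% = DMSO wells and -100% = cell-free medium wells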
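IDH1KD HT-1080 cells, 750/well, RPMI + 5% FBS; compound pinned after 2 h settling; 48 h, 37 °C; CellTiter-Glo luminescence; % activity normalised to DMSO and no-cell wells; curves fitted, classed by r2 and efficacy.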
An asterisk follows results filed as active; [ ] = dose if it differs, or a comment. Unless noted, calls follow the shape of the dose curve; as a rule, active = well fitted curve in the direction sought with a large enough effect; inconclusive = small, poorly fitted or top-dose-only effect, or another doubt; inactive = no such curve, though single readings can be large; an effect the other way counts as inactive or inconclusive. Unless noted, % is scaled to controls: 0 for no effect and ±100 for the full control effect.

What do the screens show for `CC(C)(C)OC(=O)C[C@@H]1C/C=C\C[C@H](CC(=O)NCCO)C(=O)N2CCC[C@@H]2COC1=O`?
IL-1B inflam inh: 12; HT1080-NT tox: 14%; TDP1 cell CPT: -8%; TDP1 cell noCPT: -14%; uPA surface inh: -7%; HT1080 IDH1KD tx: 15%

How did CN(C)CCCNc1nc(-c2ccc(Cl)cc2)nc2ccccc12 do in these assays?
IL-1B inflam inh: -62*; HT1080-NT tox: inconclusive; TDP1 cell CPT: inconclusive; TDP1 cell noCPT: inconclusive; uPA surface inh: -17%; HT1080 IDH1KD tx: inconclusive

Results for Cc1ccc(Cl)cc1NC(=O)C(=O)NCC(c1cccnc1)N1CCc2ccccc21 (centres undefined) ?
TDP1 cell CPT: 13µM*; TDP1 cell noCPT: 13µM*

Results for COc1ccc(C)cc1NS(=O)(=O)c1ccc(-c2cnc(C3CC3)o2)cc1 ?
IL-1B inflam inh: 56; HT1080-NT tox: inconclusive; TDP1 cell CPT: 0.065µM*; TDP1 cell noCPT: 0.065µM*; uPA surface inh: -91%; HT1080 IDH1KD tx: 0.0073µM*

Results for COc1ccc(-c2nc(N)nc(C)c2-c2ccc(Cl)cc2)c(O)c1 ?
IL-1B inflam inh: 37; HT1080-NT tox: -4%; TDP1 cell CPT: -33%; TDP1 cell noCPT: -17%; uPA surface inh: 4%; HT1080 IDH1KD tx: -2%

How did COCCN(CCOC)c1nc(-c2ccc(C)cc2)nc2ccccc12 do in these assays?
IL-1B inflam inh: -6; HT1080-NT tox: -29%; TDP1 cell CPT: inconclusive; TDP1 cell noCPT: 18µM*; uPA surface inh: 13%; HT1080 IDH1KD tx: -19%

How did CCCCNc1nc2c(S(=O)(=O)c3ccccc3)nnn2c2ccccc12 do in these assays?
IL-1B inflam inh: 46; HT1080-NT tox: 16%; TDP1 cell CPT: 1%; TDP1 cell noCPT: 1%; uPA surface inh: -5%; HT1080 IDH1KD tx: 10%

Results for S=C1SCN(Cc2cccnc2)CN1Cc1cccnc1 ?
HT1080-NT tox: 7.3µM*; TDP1 cell CPT: 0.82µM*; TDP1 cell noCPT: 0.82µM*; uPA surface inh: -3%; HT1080 IDH1KD tx: 6.5µM*

What do the screens show for `COC1=C(Br)C(=O)c2nc(C)ccc2C1=O`?
IL-1B inflam inh: -28; HT1080-NT tox: -5%; TDP1 cell CPT: 0.65µM*; TDP1 cell noCPT: 0.58µM*; HT1080 IDH1KD tx: -22%

What do the screens show for `CCN(CC(=O)NCc1ccccc1Cl)CC(=O)Nc1c(F)cccc1F`?
IL-1B inflam inh: 4; HT1080-NT tox: 1%; TDP1 cell CPT: -18%; TDP1 cell noCPT: -15%; uPA surface inh: 7%; HT1080 IDH1KD tx: -1%

How did C[C@@H]1CN(C2CCN(Cc3nc(C(c4ccccc4)c4ccccc4)no3)CC2)C[C@H](C)O1 do in these assays?
IL-1B inflam inh: 5; HT1080-NT tox: -8%; TDP1 cell CPT: -11%; TDP1 cell noCPT: inconclusive; uPA surface inh: -8%; HT1080 IDH1KD tx: -16%

What do the screens show for `Cc1nc(-c2cccc(NC(=O)c3ccco3)c2)cs1`?
IL-1B inflam inh: 6; HT1080-NT tox: -20%; TDP1 cell CPT: -17%; TDP1 cell noCPT: -28%; uPA surface inh: -3%; HT1080 IDH1KD tx: -5%

What do the screens show for `O=C(c1ccco1)N1CCN(C2CN(Cc3cn(Cc4ccccc4C(F)(F)F)nn3)S(=O)(=O)C2)CC1` (centres undefined)?
IL-1B inflam inh: -14; HT1080-NT tox: 13%; TDP1 cell CPT: 2%; TDP1 cell noCPT: 7%; HT1080 IDH1KD tx: 11%

Results for CC(Oc1ccccc1)C(=O)Nc1nc(-c2ccncc2)cs1 (centres undefined) ?
IL-1B inflam inh: -14; HT1080-NT tox: -2%[9.24 µM]; TDP1 cell CPT: inconclusive; TDP1 cell noCPT: -11%; uPA surface inh: -5%; HT1080 IDH1KD tx: 2%

What do the screens show for `COc1ccccc1NC(=O)CCNC(=O)c1ccc(C)cc1`?
IL-1B inflam inh: -15; HT1080-NT tox: 2%; TDP1 cell CPT: 7%; TDP1 cell noCPT: 8%; uPA surface inh: 13%; HT1080 IDH1KD tx: 4%

What do the screens show for `CC(C)N(CCCNC(=O)Cn1c(=O)c2cccn2c2ccccc21)Cc1ccccc1`?
IL-1B inflam inh: -1; HT1080-NT tox: 3%; TDP1 cell CPT: 18µM*; TDP1 cell noCPT: -16%; uPA surface inh: -5%; HT1080 IDH1KD tx: 7%

How did COc1ccccc1C(=O)Nc1ccnn1C1CCN(Cc2cc(C)c(C)cc2C)CC1 do in these assays?
IL-1B inflam inh: -11; HT1080-NT tox: -13%; TDP1 cell CPT: inconclusive; TDP1 cell noCPT: 18µM*; uPA surface inh: inconclusive; HT1080 IDH1KD tx: -14%

What do the screens show for `Cc1ccc(NC(=O)c2sccc2-n2cccc2)c(C)c1`?
IL-1B inflam inh: -1; HT1080-NT tox: 20%; TDP1 cell CPT: 21µM*; TDP1 cell noCPT: inconclusive; uPA surface inh: 0%; HT1080 IDH1KD tx: 25%

What do the screens show for `O=C(/C=C/c1ccccc1)OCCCCN=C1NS(=O)(=O)c2ccccc21`?
IL-1B inflam inh: 91; HT1080-NT tox: -7%; TDP1 cell CPT: 9.2µM*; TDP1 cell noCPT: 26µM*; uPA surface inh: 2%; HT1080 IDH1KD tx: -8%

What do the screens show for `COc1cc(NC(=O)COc2cc3oc(=O)cc(C)c3cc2Cl)cc(OC)c1OC`?
IL-1B inflam inh: -16; HT1080-NT tox: 7%; TDP1 cell CPT: 8.2µM*; TDP1 cell noCPT: 5.8µM*; uPA surface inh: 1%; HT1080 IDH1KD tx: 10%

What do the screens show for `CCOC(=O)C1CCCN(C(=O)c2cc(S(=O)(=O)N(C)C)ccc2N2CCCC2)C1` (centres undefined)?
IL-1B inflam inh: 12; HT1080-NT tox: 0%; TDP1 cell CPT: 9%; TDP1 cell noCPT: -11%; uPA surface inh: 0%; HT1080 IDH1KD tx: 10%

How did CCCc1cc(=O)[nH]c(Nc2ccc3c(c2)OCCO3)n1 do in these assays?
IL-1B inflam inh: 23; HT1080-NT tox: 1%; TDP1 cell CPT: -4%; TDP1 cell noCPT: -26%; uPA surface inh: 7%; HT1080 IDH1KD tx: 3%

Results for CCN(CC)CCOC(=O)c1ccc(N/C=C(/C#N)c2nc(-c3ccc4c(c3)OCO4)cs2)cc1 ?
IL-1B inflam inh: 32; HT1080-NT tox: -17%; TDP1 cell CPT: 3.7µM*; TDP1 cell noCPT: 5.2µM*; uPA surface inh: -1%; HT1080 IDH1KD tx: -12%

Results for CN(C)c1cccc(/C=C(\C#N)c2ccccc2)c1 ?
IL-1B inflam inh: -5; HT1080-NT tox: inconclusive; TDP1 cell CPT: 2.9µM*; TDP1 cell noCPT: 2.3µM*; uPA surface inh: inconclusive; HT1080 IDH1KD tx: 3.3µM*

Compound activity deposited in PubChem BioAssay by National Center for Advancing Translational Sciences (NCATS).
